In the library only some 7.3% were active in any assay of this set; here they are far more common.
SMN2 splice up: enhancers of SMN2 splice variant expression; HEK293 SMN2-luciferase splicing reporter, luminescence, 30-36 h; hit rate 2.8% among 210,000; Potency, µM (titrated, usually from 46.1 µM), without a hit: top-dose activity change, positive = activation, actives largely listed as activators; further: % of control where 0% means no effect; nearly all actives have a fitted effect of over 55% in size
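qHTS luciferase splicing reporter: luminescence rises when SMN2 exon 7 is included in transfected HEK293 cells. Compound exposure lasted 30-36 h at 37C, with 4.5 mM final sodium butyrate as control, followed by a ONE-Glo read.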
uPA generation: blocks generation of uPA at the cell surface; Potency, µM (series often up to 38.3 µM), for the others: at the highest dose activity change, negative = inhibition, actives largely listed as inhibitors; hit rate 0.31% among 330,000; cell surface uPA generation assay, qHTS; active means well fitted inhibition curve with a large enough effect; inconclusive means small, poorly fitted or top-dose-only effect; inactive means no such curve, though single readings can be large or run the other way; tested in mouse RAW 264.7 cells; further: on the % scale 0 is the no-effect control and ±100 the full control effect; nearly all actives have a fitted effect of over 55% in size
ELG1 genotox: induces genotoxicity in HEK293T cells with luciferase-tagged ELG1. HEK293T ELG1-luciferase reporter, luminescence, 16 h. Potency, µM (titrated, usually from 46 µM), inactives show top-dose activity change, positive = activation, hits mostly activators. hit rate 1.3% among 330,000; further: % of control where 0% means no effect; nearly all actives have a fitted effect of over 60% in size
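Reporter readout depends on ELG1 protein level, which increases with genetic stress. After 16 hr compound exposure at 37 °C, luciferase activity was quantified using ONE-Glo.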
NPC1 prom act: activators of NPC1 promoter; Potency, µM (doses to about 9.22 µM), for the others: top-dose activation, hits mostly activators; Huh7 NPC1 promoter luciferase reporter, 24 h; hit rate 2.4% among 320,000; AID 485313; further: % of control where 0% means no effect; nearly all actives have a fitted effect of over 60% in size
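Quantitative HTS used a cell-based reporter: Huh7 cells stably bearing the NPC1 promoter upstream of luciferase were treated with compounds for 24 h, and promoter activation was read as luminescence.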
Rab9 prom act: Rab9 promoter activation. AID 485297. Huh7 Rab9 promoter-luciferase reporter, luminescence, 24 h. Potency, µM (highest dose often 9.22 µM), inactives show at the top dose activation, negative = inhibition, most hits filed as activators. hit rate 2.8% among 320,000; further: % of control where 0% means no effect; nearly all actives have a fitted effect of over 60% in size
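Huh7 cells stably carrying a Rab9 promoter-luciferase reporter, 1500 cells per well in OP-MEM I with 10% FBS, treated with compound 24 hours at 37C. Luciferase activity read by luminescence after 10 minutes with Amplite reagent.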
FLuc counter: firefly luciferase modulation, counter-screen for miR-21 project. purified FLuc, Km substrates, luminescence inhibition. Potency, µM (doses to about 57.5 µM), for the others: top-dose activity change, negative = inhibition, actives largely listed as inhibitors. hit rate 6.9% among 360,000. AID 588342;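 further: plate controls were vehicle for no effect and reference inhibitor for full effect; nearly all actives have a fitted effect of over 55% in size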
Target sequence (P08659 whole entry, looked up): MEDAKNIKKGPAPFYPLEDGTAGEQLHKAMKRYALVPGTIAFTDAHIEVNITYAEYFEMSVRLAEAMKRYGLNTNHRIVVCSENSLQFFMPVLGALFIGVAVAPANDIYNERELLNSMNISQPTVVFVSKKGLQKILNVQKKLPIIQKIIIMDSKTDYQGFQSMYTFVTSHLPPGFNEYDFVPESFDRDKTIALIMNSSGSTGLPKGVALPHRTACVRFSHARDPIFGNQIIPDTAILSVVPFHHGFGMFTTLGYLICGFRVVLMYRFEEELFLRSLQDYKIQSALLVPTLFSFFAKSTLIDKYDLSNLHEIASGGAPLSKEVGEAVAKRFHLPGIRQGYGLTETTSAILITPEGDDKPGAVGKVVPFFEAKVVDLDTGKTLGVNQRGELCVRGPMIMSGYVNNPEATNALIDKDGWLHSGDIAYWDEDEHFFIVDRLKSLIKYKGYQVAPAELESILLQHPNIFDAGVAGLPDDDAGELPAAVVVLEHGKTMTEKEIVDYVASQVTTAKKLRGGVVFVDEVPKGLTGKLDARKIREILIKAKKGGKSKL
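Purified P. pyralis luciferase, 10 nM final, with Km-level 10 uM D-luciferin and 10 uM ATP in 50 mM Tris acetate pH 7.5, 10 mM Mg acetate, 0.01% Tween-20, 0.05% BSA; 6-point qHTS titration about 60 µM downward; luminescence read.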
* hit, by the source's call; ? = inconclusive; nt = not tested or not shown; [ ] = another dose, or the depositor's remark. Unless noted, the call rests on the fitted dose curve; in most records, active means well fitted curve in the direction sought with a large enough effect; inconclusive means small, poorly fitted or top-dose-only effect, or another doubt; inactive means no such curve, though single readings can be large; an effect the other way counts as inactive or inconclusive. Potency means the concentration at half of the fitted maximal effect.

SMILES	SMN2 splice up	uPA generation	ELG1 genotox	NPC1 prom act	Rab9 prom act	FLuc counter
CCN(CC)c1ccc(S(=O)(=O)N(CC)CC)cc1NC(=O)c1cccnc1	7%	-2%	-12%	0%	-3%	-1%
CSc1nnc2c(n1)c(C)nn2-c1cccc(C)c1	14%	-7%	1%	3%	-5%	13µM*
Cc1ccc(-n2nc(CO)c(C(=O)NC(C)c3ccccc3)n2)cc1C (centres undefined)	-12%	nt	nt	nt	nt	-10%
COc1ccc(/C=C2\SC(=S)N(CCC(=O)NCCCN3CCOCC3)C2=O)cc1	nt	13%	0%	1%	-8%	17µM*
Cc1cccc(NC(=S)NC(=O)c2cccs2)n1	10%	nt	10%	?	?	?
COC(=O)c1ccc(NC(=O)COC(=O)C2CCC2)cc1	nt	2%	3%	-1%	-2%	?
Cc1cc2ccccn2c1C(=O)Nc1ccccc1	?	-2%	?	27%	?	11µM*
Cc1ccc(S(=O)(=O)N2CCN(Cc3ccccc3Cl)CC2)cc1	-13%	nt	nt	nt	nt	-14%
O=C(COc1ccc(Cl)cc1)Nc1ccccc1Cl	nt	2%	?	16%	-4%	17µM*
CCC(=O)Nc1cccc(-c2cn3ccsc3n2)c1	24%	4%	6%	14%	-4%	17µM*
CCOc1ccc(-c2cc(NC(=O)Nc3cccc(C(C)=O)c3)c(C(=O)OC)s2)cc1	17%	nt	nt	nt	nt	?
CCCCn1c(CNC(=O)c2ccc(OC)cc2)nnc1SCC(=O)Nc1ccc(OC)cc1	-3%	nt	nt	nt	nt	-7%
Cc1cccc(NC(=O)c2cnc3sccn3c2=O)c1	nt	10µM*	?	0.89µM*	0.45µM*	3.4µM*
Oc1c(N=Nc2ccccn2)ccc2ccccc12	-67%	-12%	?	-5%	-9%	1.3µM*
CCCCC=O	-1%	nt	nt	nt	nt	nt
Cc1ccc(Nc2nc(N)nc(COC(=O)C3=COCCO3)n2)cc1	nt	?	?	2µM*	2.8µM*	13µM*
O=C(COc1cccc(Cl)c1Cl)Nc1ccc2c(c1)CCC2	-7%	-8%	-3%	-1%	12%	-1%
CCn1nc(NC(=O)c2ccncc2)c2cc3cc(C)ccc3nc21	32µM*	-5%	-3%	-1%	1%	17µM*
O=C(NCCC1=CCCCC1)c1ccc2c(c1)N(Cc1ccc(Cl)cc1)C(=O)c1ccccc1S2(=O)=O	29%	nt	nt	nt	nt	-1%
Cc1cccn2c(=O)c(C=O)c(N3CCC4(CC3)OCCO4)nc12	nt	1%	4%	-1%	8%	-1%
Oc1ccc(CNc2cccc(C(F)(F)F)c2)c2cccnc12	nt	nt	nt	0%	1%	-1%
CCOc1ccc(-c2nn[nH]n2)cc1	28%	-1%	3%	10%	-4%	11µM*
O=C(CSc1ccc(-c2nc3ccccc3[nH]2)cn1)Nc1ccc2c(c1)OCCO2	17%	-9%	10%	27%	?	?
c1ccc(CCNc2ncnc3ccccc23)cc1	nt	?	2%	-19%	-23%	12µM*
CCOc1ccc(-c2cn(-c3ccc(OC)cc3)c(SC)n2)cc1	11µM*	5%	?	?	4µM*	5.4µM*
SMILES	SMN2 splice up	uPA generation	ELG1 genotox	NPC1 prom act	Rab9 prom act	FLuc counter
CCOc1ccc(CNC(=O)C2CCN(S(=O)(=O)c3ccc4c(ccn4C)c3)CC2)cc1	nt	nt	nt	nt	nt	-12%
Cc1ccc(Nc2n[nH]c(C)c2[N+](=O)[O-])cc1C	11µM*	-1%	?	1.6µM*	1.1µM*	3µM*
Cc1c(C(=O)c2ccccc2)oc2ccc3ccccc3c12	nt	5%	?	?	3.2µM*	4.8µM*
O=C(N/N=C/c1ccncc1)c1ccc2c(c1)OCO2	?	-8%	-6%	8%	15%	27µM*
Cc1cccc(C)c1NC(=O)/C(C#N)=C/c1ccc(-c2ccc(C(=O)O)cc2)o1	nt	1%	?	0.63µM*	2.5µM*	12µM*
O=C(Cc1csc(NC(=O)Nc2ccc(Cl)cc2)n1)NCc1cccnc1	nt	-3%	0%	24%	24%	3µM*
CCN(CC)CCNC(=O)c1ccc2c(=O)n3nc(Nc4ccccc4)sc3nc2c1	nt	nt	nt	nt	nt	-14%
CCOCCCn1c(SCC(=O)Nc2ccc(C)cc2)nc2ccccc2c1=O	nt	nt	nt	nt	nt	-8%
CCc1ccc(CN(Cc2ccco2)C(=O)c2ccc(OC)cc2)cc1	-15%	nt	nt	nt	nt	-18%
COc1cccc(C(=O)Nc2cccc(-c3ccccc3)c2)c1	nt	-9%	1%	2%	3%	21µM*
Cc1ccc(C)c(C(=O)c2c(N)c(-c3nc(-c4ccc5c(c4)OCO5)cs3)c3ccccn23)c1	-4%	nt	nt	nt	nt	3%
CCOC(=O)[C@@H]1CSCCS(=O)(=O)N1	nt	-10%	nt	nt	nt	nt
COc1cccc(-c2nnc(-c3ccccc3[N+](=O)[O-])o2)c1	nt	-2%	?	?	4µM*	9.5µM*
CC(C)c1ccc(NC(=O)C2(C)Cc3ccccc3C(=O)O2)cc1 (centres undefined)	-10%	nt	nt	nt	nt	-16%
O=C1Nc2ccccc2Nc2ncccc21	?	3%	-1%	-4%	4%	3%
COC(=O)c1sccc1NC(=O)Nc1cccc(C(C)=O)c1	nt	6%	1%	2%	1%	7.6µM*
Cc1c(CC(=O)O)c(=O)oc2cc(OCc3ccc(F)cc3Cl)ccc12	nt	-15%	6%	-1%	3%	17µM*
C=Cc1ccc(N=Cc2c(O)ccc3ccccc23)cc1	nt	-1%	-2%	-3%	-3%	19µM*
O=C(Nc1ccc(N2CCOCC2)c(Cl)c1)c1ncn[nH]1	17%	-7%	2%	23%	9%	21µM*
Cc1cccc(/C=N\Nc2nnc(-c3ccccc3)c(=O)[nH]2)c1	29%	-2%	10%	1%	-8%	-1%
CCc1ccc(-n2c(Cc3ccccc3)nnc2SCc2nc(-c3cccs3)no2)cc1	12%	nt	nt	nt	nt	-16%
COc1ccc(-c2[nH]n(-c3ccc([N+](=O)[O-])cc3)c(=O)c2C=NCCN2CCNCC2)cc1	nt	nt	?	0.71µM*	0.45µM*	0.95µM*
Cc1c(CCC(=O)O)c(=O)oc2cc(OCc3cccc(Cl)c3)ccc12	nt	-19%	3%	8%	5%	?
Cc1cc(O)c(C(C)C)cc1CN1CCCCC1	-11%[9.22 µM]	nt	nt	nt	nt	nt
O=c1oc(Nc2ccccc2F)nc2ccccc12	nt	-15%	?	?	?	9.5µM*
Cc1cc(O)c(/C=N/Nc2cccc(Cl)c2)c(=O)o1	-24%	1%	10%	19%	1%	15µM*
